In PubChem BioAssay AID1347426 (Functional Genomics Laboratory (NCATS/FGL), 2020):
Hit rate of the full screen: of about 31,000 sequences, about 1,400 (4.5%) were called active.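 The calls were made as follows: active = median seed-adjusted z-score above 1 or below -1; inactive = the rest.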 The sample as a whole holds a higher share of actives than the screen did.

Assay: Novel Modifiers of Survival Motor Neuron (SMN) Protein: Gene Identification via Genome-wide siRNA Screen
Conditions: HEK293T SMN2-luciferase reporter, siRNA knockdown, 72 h; actives lie on both sides
From the text: Spinal muscular atrophy (SMA) is the most common neuromuscular autosomal recessive disorder and one of the leading genetic causes of infant death. SMA results from mutations inducing loss of function or deletion in the survival of motor neuron-1 gene (SMN1), leading to deficiency of the survival motor neuron (SMN) protein. Although a second nearly identical gene, SMN2, is retained in humans, its expression primarily produces an aberrantly spliced isoform that is largely unstable and quickly degraded. We performed a genome-wide RNAi screen using a cell-based reporter assay to identify genes and pathways that modulate SMN protein stability. The screen identified over 200 genes that led to the greatest increase or decrease in luciferase expression.
Using HEK293T cells stably expressing a luciferase reporter that combines the promoter and splicing based cassettes in tandem with the major portion of the native SMN2 cDNA with luciferase, we performed a genome-wide RNAi screen to identify modulators of SMN protein levels. Luciferase is expressed when full-length SMN protein is generated with luminescence signal proportional to SMN protein levels. Our luciferase-based reporter assay was used to screen Ambion Silencer Select Human Druggable Genome siRNA library (10418 genes, 3 unique siRNAs per gene) using lipid-based reverse transfection.
Briefly, 1 pmol of each siRNA was spotted to a well of a 384-well plate (Corning, Corning, NY) and 20 microL of serum-free DMEM containing […] of Lipofectamine RNAiMax (Life Technologies, Carlsbad, CA) was then added to each well. Transfected cells were maintained at 37 degrees C in 5% CO2 for 72 hours, 20 microL of ONE-Glo Reagent (Promega) was added to wells for luciferase quantification. Raw luminescence reads were normalized to Ambion(R) Silencer(R) Negative Control #2 siRNA, then log10 transformed. A robust statistical measure of median absolute deviation (MAD) to standardize siRNA activities from each screen. Common Seed Analysis was used to help prioritize clean hits as opposed to those appearing to arise from seed based off-target effects. Candidate modulators were defined as the genes having a MAD score greater than 1.0 or less than -1.0.

Sequence | median seed-adjusted z-score
ACACCCGCGUGUCUGAUUATT against PPAP2C | -1.12 (active)
GAUCGUUGCAAAGUUCUUATT against CPSF6 | -2.38 (active)
GUUUCGAGAUUGUUGCUAUTT against CCNL1 | -1.26 (active)
CCGUGGUUACAGAAACGUATT against ABHD3 | -0.126 (inactive)
CCUUCAUCCGUAUCAUGGATT against POLD1 | -0.715 (inactive)
UCGUGGAGGUGAUCUAUUATT against RAB6C | -1.08 (active)
GGGCACGGGUGAUAUGAAUTT against CTDP1 | -2.29 (active)
CUGCCUUGAUGACACCAGATT against TRIM16 | 0.345 (inactive)
CCAGAAACGUACACCUGAUTT against COX7B | -1.16 (active)
CACUCACUGUUCCUAUCAATT against STAMBPL1 | 0.13 (inactive)
GGAAGGCUCCAAACGGAAATT against PBRM1 | -0.118 (inactive)
CCUUUGCCCUGUUCAAGGATT against CYP17A1 | -1.39 (active)
GCUUCGGAAUUCAGACAUUTT against NFATC4 | 0 (inactive)
GGCUCAACGUAUAAGCGAATT against PIP5K1B | 0.0917 (inactive)
GCGUAUGGGAUUACAAGAATT against PAFAH1B1 | 0.391 (inactive)
AGUAUACGCUGCCCUCAUATT against RNASE3 | 0.588 (inactive)
GUCCGUUAACUAUCUGUUATT against GNAI3 | 0.0656 (inactive)
ACUUAGCACUUUAUAUUUATT against DUSP2 | 0.576 (inactive)
GAACCAGAUGAGACAUUCATT against SPSB1 | -0.378 (inactive)
CAUUCGCUCUCAUACUGGATT against CTCF | -0.0821 (inactive)
CUGAUUCAAGAGAAGAUUATT against SMARCAL1 | -0.145 (inactive)
GGAGAUUCCAUAAGACAAUTT against ZNF114 | -0.303 (inactive)
CAGAAGUCGUAGUCAUGAATT against RBM39 | -1.82 (active)

Sequence | median seed-adjusted z-score
ACAUAACCGUUCUUCGAGATT against GTPBP2 | -0.166 (inactive)
GCCUGGAUAACAUCACUGATT against AIM2 | 0.0646 (inactive)
CCUCGACAGUGAAUGCAAATT against ABCF3 | 0.0759 (inactive)
CACGGUCUGUUCUCAGAUUTT against MXD4 | 0.688 (inactive)
UCUACGACGUGGACGGUAATT against RCVRN | 0.562 (inactive)
CAGUGCUACUUGGAAUGUUTT against RHOJ | -0.304 (inactive)
CCAAUGCCCAGAUUAUGUATT against CELSR2 | -0.493 (inactive)
GAUACAUGAAGGUAUACAATT against POLR3G | -0.485 (inactive)
UAACAAAUCCUAUUAGAUUTT against CTBP2 | -0.241 (inactive)
CUAUCCAACUCAAACGAUUTT against USP9Y | 0.012 (inactive)
AGUCUGUCCGAGUACUUCATT against LFNG | -0.13 (inactive)
GCACAACACUCGCUCCAAUTT against GLT8D1 | 1.22 (active)
CAAUGAAUUUUUCCGAAGATT against ITGA10 | 0.378 (inactive)
CGGCUGAUGUUCUCGAAUUTT against BRD3 | 0.633 (inactive)
CCAUAGCAGUAAUGAUACATT against GRIN3A | 0.241 (inactive)
GGCUUUAAGAUCACGCAGATT against SNRPA | -2.09 (active)
CGGGAUUUAUAGGCAAUGATT against RNASEH1 | -0.0205 (inactive)
CCAGUCACUGCAUAACAUUTT against PSMD9 | 0.266 (inactive)
GCUACAUCCUGUUCGAGAATT against CYP27A1 | -0.391 (inactive)
CCCAGAUCAUAUACUCCUATT against LYPLAL1 | -0.425 (inactive)
GGACCUGUAUUGGGAACAATT against ASPHD2 | -0.719 (inactive)
GAUCCGUUGGUGCAUGAAATT against ABHD2 | -1.21 (active)
CCGCGAAUCCAUGACAAUATT against UGCG | 0.492 (inactive)

Sequence | median seed-adjusted z-score
GGAAUGGAAUGAUCGGUGATT against GRIN2A | 0.025 (inactive)
GGAGUUCGUUCAGAGACCATT against MOCS2 | 0.0327 (inactive)
CGAUCCUAUUCGAUGAGAATT against GRM5 | -0.227 (inactive)
CAGUCUUUAUGCAAUGGAATT against TYR | 0.131 (inactive)
GCCGUUUCAUGUUUGUCUATT against TRPV1 | -0.12 (inactive)
CCAUCCUGGAAAUACCCUATT against SERPINA12 | -0.382 (inactive)
GCAAGGCUAUUAUAGAUCATT against CTNNA3 | 0.249 (inactive)
GGAUUACAGCAGGUGCAGATT against MED8 | -1.61 (active)
GCUUUGGAAGGGUUUGAUATT against DCT | -0.184 (inactive)
GGCCUACAACGAAAGUGAATT against CAMKK1 | 0 (inactive)
CGCCUCAACCUGAUCAUCATT against ENPP7 | -0.478 (inactive)
GAGUAUCUCUGAAACCUCUTT against IL1A | 1.12 (active)
CCGAAGAAGCAAUAUCGAATT against CRKRS | -1.16 (active)
GCUGCUAUUUGAUAGACCATT against HNRNPM | 0.499 (inactive)
AGAGCUAGAUGGAAGAACATT against SFRS3 | 2.74 (active)
GCAGAAAUGACACCAAUAATT against NMB | 0.746 (inactive)
GCCUGUUUCAAGACACUGATT against CRNN | -0.0758 (inactive)
GCAAAUCUAUUUUCGGAAATT against AGTPBP1 | -0.201 (inactive)
CGAACCAUUUCAUCACGUATT against MARS2 | -0.00523 (inactive)
CCCUGGCAGCUAGUAGGUUTT against BATF3 | 0.698 (inactive)
GGGCUACAAACUGAACAAATT against LOC81691 | -0.285 (inactive)
GCACUACGGACCAUAGUUATT against NRF1 | 0.608 (inactive)
CCACUAAACUGCGAGAGAATT against CEBPD | -0.101 (inactive)
